Structures are written as SMILES. The panel holds about 83,000 compounds, 20% with a hit somewhere; the sample as a whole holds those more often.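 Each cell line was grown in a 96-well plate and treated with one concentration of compound for 48 hours. Values below 10 were considered active.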 Values without a mark were called inactive. Activity calls are given as the source filed them.

This experiment concerns MDA-MB-468 breast. Kind of experiment: NCI-60 one-dose screen, 48 h (100 = growth as untreated, 0 = no growth, -100 = all killed). The settings on record: 10 µM unless noted.
As to `COc1cc(OC)c(/C=C/C(=O)c2c(N)cc(OC)cc2OC)c(OC)c1`, the growth was -17.1% (active).

Regarding `CC12CCC(CC1)C(C)(C)O2`, the growth is 108%.

Turning to `OCc1ccc(N2CCc3cccc(F)c3C2)cc1Cl`, the growth was -49.9% [0.1 µM] (active).

Regarding `COC1CCC(N2C(=O)CNc3ncc(-c4ccc(C(C)(C)O)nc4)nc32)CC1` (centres undefined), the growth was -25.2% (active).

For the compound `N/C(=N\c1nc2c(Cl)cc(Cl)cc2s1)C(Cl)(Cl)Cl`, the growth was -48.6% (active).

Regarding `CCN1CCN(c2nc(NNC(=O)c3ccc(OC)cc3)nc(N3CCN(C(c4ccccc4)c4ccccc4)CC3)n2)CC1`, the growth was 10.7%.

`O=[N+]([O-])c1ccc(OCCCOc2ccccc2)cc1`: the growth was 104%.

Consider `COc1ccc([C@@H]2c3[nH]c4ccccc4c3C[C@H]3C(=O)N(C4CCN(CC5CCCCC5)CC4)CC(=O)N23)c(OC)c1`, for which the growth is 58.7%.

On to `Cc1cc2ccccc2c(O)c1C#N`, for which the growth was 117%.

`Clc1ccc2c(NCCCn3cnc4c(N5CCCC5)nc(Cl)nc43)ccnc2c1`: the growth is 107%.

`CC(C)Nc1cc(-c2c[nH]c(C(=O)N[C@H](CO)c3cccc(Cl)c3)c2)c(Cl)cn1`: the growth is 43.6%.

On to `Cc1cc(-c2ccc(N=Nc3c(S(=O)(=O)O)cc4cc(S(=O)(=O)O)cc(N)c4c3O)c(C)c2)ccc1N=Nc1cc(S(=O)(=O)O)c2ccccc2c1O`, for which the growth is 105%.

Turning to `COc1ccc2c(c1)sc1nc(-c3ccccc3)c(-c3cccc4ccccc34)n12`, the growth is 11.5%.

Turning to `COc1cc2c(cc1OC)C1(C)N(CC2)C(=O)OC1(C)C` (centres undefined), the growth was 93.1%.

(Values after PubChem BioAssay (NCI).)
